# Source: PubChem (Buhrlage Lab, Dana-Farber Cancer Institute and Novartis Institutes for BioMedical Research (Cambridge, Mass))
# Shown are actives, neighbours in structure and some others; about 13% of the full set was active somewhere.
# USP30 block – inhibitors of human USP30 deubiquitinase; Q70CQ3; purified USP30, Ub-rhodamine cleavage fluorescence; inhibition, % at 25 µM; actives 5.3% (n = 47,000)
# USP28 inh – blocks human USP28 ubiquitin-rhodamine cleavage; Q96RU2; purified USP28, Ub-rhodamine cleavage fluorescence, 30 min; inhibition, % at 25 µM; actives 3% (n = 47,000)
# USP7 block – human USP7 deubiquitinase inhibition; purified USP7, Ub-rhodamine cleavage fluorescence; inhibition, % at 20 µM; actives 0.3% (n = 47,000); AID 1645854
# USP8 inh – blocks human USP8 ubiquitin-rhodamine cleavage | P40818 | purified USP8, Ub-rhodamine cleavage fluorescence, 30 min | inhibition, % at 20 µM | actives 4.2% (n = 47,000) | AID 1645853
# USP17 block – human USP17-like deubiquitinase inhibition | A8MUK1 | purified USP17, Ub-rhodamine cleavage fluorescence, 3 h | inhibition, % at 50 µM | actives 6.5% (n = 47,000)
# Target sequence (A8MUK1 whole entry, looked up): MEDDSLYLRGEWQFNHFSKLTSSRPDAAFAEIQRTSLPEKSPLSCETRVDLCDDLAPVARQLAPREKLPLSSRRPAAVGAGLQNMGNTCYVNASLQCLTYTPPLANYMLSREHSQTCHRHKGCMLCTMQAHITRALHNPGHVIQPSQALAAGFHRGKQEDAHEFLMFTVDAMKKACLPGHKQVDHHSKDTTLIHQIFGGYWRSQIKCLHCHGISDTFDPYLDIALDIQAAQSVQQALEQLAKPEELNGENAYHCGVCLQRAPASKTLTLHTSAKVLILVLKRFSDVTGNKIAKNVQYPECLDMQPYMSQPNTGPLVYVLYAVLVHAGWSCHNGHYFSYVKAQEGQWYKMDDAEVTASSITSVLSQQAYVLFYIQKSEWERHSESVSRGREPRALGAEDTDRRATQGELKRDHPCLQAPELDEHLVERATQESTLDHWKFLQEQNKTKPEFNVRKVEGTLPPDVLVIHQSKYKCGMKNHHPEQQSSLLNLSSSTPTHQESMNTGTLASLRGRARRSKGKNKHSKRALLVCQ
# USP10 inh – inhibitors of human USP10 deubiquitinase. purified USP10, Ub-rhodamine fluorescence, 60 min. inhibition, % at 20 µM. actives 1.1% (n = 47,000). AID 1645856
# An asterisk follows results filed as active; . = no result shown. Rule as the data show it: active = inhibition above about 30%; inactive = the rest.
SMILES,USP30 block,USP28 inh,USP7 block,USP8 inh,USP17 block,USP10 inh
Cn1c(=O)c(C(=O)NCc2ccc(F)cc2)nc2ccccc21,.,.,1,-3,-9,-2
CCc1noc(-c2ccn3c(CC(=O)Nc4ccccc4)nnc3c2)n1,-59,-14,0,2,-16,5
N#Cc1ccccc1OCc1csc(-c2ccccc2)n1,10,66*,-3,-30,-10,5
COc1ccccc1NC(=O)NCCc1cn(C)c2ncccc12,0,37*,-8,13,-2,-1
COc1cccc(NC(=O)[C@H](C)NC(=O)c2cc3c(OC)c(OC)ccc3[nH]2)c1,-24,0,6,81*,47*,3
O=C(c1ccccc1F)N1CCN(c2nc(-c3ccc(Cl)cc3)no2)CC1,44*,9,-84,-1,-6,3
Cc1ccc(C)c(CSc2ncnc3nc[nH]c23)c1,-8,40*,-10,-19,-6,3
Cc1ccc(NC(=O)CSc2cc(N3CCCCC3)ncn2)cc1F,31*,25,-10,-7,0,4
Cc1cccc(C(=O)N2CCc3cc(-c4nc(NC(=O)CNc5ccccc5)sc4C)ccc32)c1,20,17,-21,57*,60*,19
CC(=O)c1ccc(NC(=O)C2CCN(S(=O)(=O)c3cccnc3)CC2)cc1,35*,13,2,14,14,0
COc1ccc(C2CC(=O)Nc3c2ccc2ccccc32)cc1OC (centres undefined),13,28,-1,16,5,9
Cc1cc(C)cc(NC(=O)Cn2cnc(S(=O)(=O)N3CCOCC3)c2)c1,4,0,1,-26,-8,0
CCn1c(-c2ccccc2)c2c(=O)n(C)c(=O)n(C)c2c1Br,-3,-2,3,-22,-3,0
Cn1c2ccccc2c2ncn(Cc3cccnc3)c(=O)c21,-19,1,-4,-1,-3,-12
Cc1ccc(NC(=O)C2=NOC3(CCNC3)C2)cc1 (centres undefined),23,12,4,-15,3,0
CC(Nc1cccc(C(F)(F)F)c1)C(=O)Nc1ccc2c(c1)OCO2 (centres undefined),-38,-9,-3,21,-8,-4
Cc1cc(C)n(CC(=O)N2N=CCC2(O)C(F)(F)F)n1 (centres undefined),8,4,1,37*,13,0
O=C(CN(Cc1ccc(F)cc1)C(=O)Cn1nnc(-c2ccc(F)cc2)n1)NC1CCCC1,21,8,1,-2,5,1
Cc1ccc(C(=O)Nc2nnc3n2CCCS3)cc1,-4,32*,1,4,-16,0
O=C1CC(c2ccco2)Cc2nc(NCc3ccco3)ncc21 (centres undefined),-113,-16,-19,-4,34*,6
Cc1cc(Cl)ccc1OCC(=O)Nc1ccccc1,-3,-6,-14,0,14,2
CCN1C[C@@H]2C[C@]2(c2ccccc2OC)C(=O)c2ncccc21,-54,1,-8,94*,65*,-4
Cc1ccc(-c2noc(-c3c(O)c4cnn(-c5ccccc5)c4[nH]c3=O)n2)cc1,-13,-18,4,-7,0,1
CSc1cccc(NC(=O)CCc2nc3c(C)nn(-c4ccccc4)c3n(C)c2=O)c1,-1,-1,3,1,43*,-1
Cc1ccc(CNC(=O)C2CCCN(C(=O)c3[nH]c(C)cc3C)C2)cc1 (centres undefined),15,3,2,9,10,-1
SMILES,USP30 block,USP28 inh,USP7 block,USP8 inh,USP17 block,USP10 inh
C[C@H]1CCCC(=O)CCCCCc2cc(OCc3ccccc3)cc(O)c2C(=O)O1,32*,4,8,12,21,4
CCc1cccc(NC(=O)CCc2nc3c(C)nn(-c4ccccc4)c3n(C)c2=O)c1,-7,-4,3,-1,48*,13
Cc1cc(=O)oc2cc(NC(=O)c3ccc4c(=O)n5c(nc4c3)CCCC5)ccc12,-3,5,5,-3,4,2
Cc1cccc(Cc2nc(CC(=O)Nc3ccccc3)n[nH]2)c1,20,9,1,1,-1,-2
CCOc1ccc(Nc2nc3ccccc3nc2Nc2cc(C)nn2-c2ccc([N+](=O)[O-])cc2)cc1,11,8,10,14,42*,4
CC(Sc1n[nH]c2nc3ccccc3n12)C(=O)Nc1ccc2c(c1)OCCO2 (centres undefined),-9,26,4,-5,39*,-4
COc1ccc(CCNC(=O)c2cnn(-c3ccc([N+](=O)[O-])cc3)c2C2CCNCC2)c(OC)c1,34*,19,0,-186,-15,-2
Cc1cccc(C(=O)NCc2nc3ccccc3n2Cc2ccccc2C)c1,-12,3,-25,6,59*,5
Cc1cc(N2CC(C)OC2=O)nc(C2CCN(C(=O)OC(C)(C)C)CC2)n1 (centres undefined),35*,14,-1,9,12,2
Cc1ccc2nc(CCc3cccc(NC(=O)c4ccc(C#N)cc4)c3)[nH]c2c1,27,14,-4,-155,20,1
O=C(/C=C/c1ccc2c(c1)OCO2)Nc1nc2n(n1)C(c1ccccc1)CC(=O)N2 (centres undefined),-46,-14,6,62*,-10,22
COc1nc(OC)nc(N2CCC(NC(=O)C(Cc3ccccc3C)NC(C)=O)CC2)n1 (centres undefined),-3,-15,-4,4,-4,1
CCCn1c(=O)c2sccc2n2c(CCC(=O)NC3CCCCCC3)nnc12,3,0,0,0,4,5
CCOc1ccc2ncc(C(=O)c3ccc(OC)cc3)c(S(=O)(=O)c3ccccc3)c2c1,-4,-1,11,-5,0,6
CC(=O)N1Cc2ccccc2OC2(CCN(Cc3cnc(C)nc3)CC2)C1,-4,-4,2,-12,-15,0
O=C(C1CCN(c2nc3ccc(Cl)cc3[nH]2)CC1)N1CCC(Cc2ccccc2)CC1,13,20,3,0,2,4
COc1ccc(CN2C(=O)Cc3c(C)nc(C4CCNCC4)nc32)cc1,-4,-11,-1,1,-14,-3
Nc1c(-c2nc(-c3ccc(F)cc3)no2)nnn1-c1ccccc1F,0,-6,8,35*,5,1
COC(=O)C(Cc1c[nH]c2ccccc12)NC(=O)c1ccc2c(c1)OCO2 (centres undefined),-26,-16,-5,-15,-17,-2
CCCc1nc2cccnc2n1C1CCN(S(=O)(=O)c2ccc3c(c2)CC(=O)N3C)C1 (centres undefined),-8,-8,-5,3,5,-5
COc1cc(C2=NO[C@]3(C(=O)Nc4ccccc43)[C@H]2C(=O)c2ccc(C)cc2)ccc1OCC#N,17,5,3,17,43*,9
